Data taken from PubChem BioAssay AID1986 (Sanford-Burnham Center for Chemical Genomics, 2009).
Out of some 290,000 compounds screened, about 890 (0.31%) were called active. No stated cut-off is given here; in the data, active means inhibition mostly above about 52% (no sharp cut-off); inactive means mostly below about 76%. The sample as a whole holds a higher share of actives than the screen did.

Experiment: cell-free HIV fusion peptide-binding blockers – biochemical, uHTS, fluorescence dequenching, primary screen (AID 1986)
Settings: 30 min, stronger effect = higher value
[1] = measured here: repeat confirmation average inhibition, at 18.6 µM

## Cc1ccc2c(CN3C(=O)NC(C)(c4ccc5c(c4)OCO5)C3=O)cc(=O)oc2c1 (centres undefined)
At 20 µM
  inhibition: 3.8% (inactive)

## COc1ccc(CN2CSC(=S)N(Cc3ccc(OC)cc3)C2)cc1
At 20 µM
  inhibition: -1.4% (inactive)

## Cn1c(N=Nc2ccccc2)nc2ccccc21
At 20 µM
  inhibition: 101% (active)

## CN(C)[C@@H]1C(=O)C(C(=O)NCN2CCCC2)=C(O)[C@@]2(O)C(=O)C3=C(O)c4c(O)cccc4[C@@](C)(O)C3CC12 (some centres undefined)
At 20 µM
  inhibition: 55.1% (active)

## Cc1ccc(NC(=S)NCCN(C2CCCCC2)C2CCCC2)cc1C
At 20 µM
  inhibition: 0.4% (inactive)

## Cc1cc(/C=N/NC(N)=S)c(O)c(/C=N/NC(N)=S)c1
At 20 µM
  inhibition: 88.3% (active)

## CCOC(=O)Cn1c(=N)n(CCOc2ccc(F)cc2)c2ccccc21
At 20 µM
  inhibition: 0% (inactive)

## O=C(CN1CCN(c2ccc(F)cc2)CC1)Nc1ccc(S(=O)(=O)N2CCOCC2)cc1
At 20 µM
  inhibition: 0.3% (inactive)

## CC(=O)Oc1ccc(/C=N/NC2=NS(=O)(=O)c3ccccc32)cc1
At 20 µM
  inhibition: 0.3% (inactive)

## Cc1ccccc1N1C(=O)c2cccc3c(N(C)CCO)ccc(c23)C1=O
At 20 µM
  inhibition: 2.4% (inactive)

## O=C(CNC(=O)c1ccccc1F)NC1CC1
At 20 µM
  inhibition: -0.1% (inactive)

## NC(=S)N/N=C/c1ccccc1O
At 20 µM
  inhibition: -1.4% (inactive)

## N/C(Cc1cccc2ccccc12)=N\OC(=O)COc1ccccc1
At 20 µM
  inhibition: 2.3% (inactive)

## N=C1/C(=C\c2coc3ccc(O)cc3c2=O)C(=O)N=C2SC=CN12
At 20 µM
  inhibition: 150% (inactive)

## CCOC(=O)/C(=C/C1=CC(=C/N(C)C)/C(=O)O1)C(C)=O
At 20 µM
  inhibition: 59.4% (active)
[1]
  inhibition: 65.4%

## CCCCCOc1ccc(/C=c2\sc3nc(=O)c(-c4ccccc4)nn3c2=O)cc1OC
At 20 µM
  inhibition: 51.8% (active)

## COc1ccccc1CNC(=O)C1CC(c2ccccc2C(F)(F)F)=NO1 (centres undefined)
At 20 µM
  inhibition: 0.6% (inactive)

## O=C(NC1CC2CCCC(C1)N2Cc1ccco1)NC12CC3CC(CC(C3)C1)C2 (centres undefined)
At 20 µM
  inhibition: 0.1% (inactive)

## Cc1ccc2nc(N/C(=N/S(=O)(=O)c3ccc(F)cc3)c3ccccc3)sc2c1
At 20 µM
  inhibition: 8.2% (inactive)

## CSC1=NSC2=NC(=O)/C(=C/c3coc4ccccc4c3=O)C(=N)N12
At 20 µM
  inhibition: 91.2% (active)

## CSC1=NSC2=NC(=O)/C(=C\c3cccs3)C(=N)N12
At 20 µM
  inhibition: 45.4% (inactive)

## CCSC1=NSC2=NC(=O)/C(=C\c3coc4ccccc4c3=O)C(=N)N12
At 20 µM
  inhibition: 89.7% (active)

## CC1=CC2=NC(=O)/C(=C\c3cc(C)n(-c4cccc(Cl)c4)c3C)C(=N)N2O1
At 20 µM
  inhibition: 0.2% (inactive)

## Cc1ccc(/C=C2/NC(=O)N(Cc3ccccc3)C2=O)s1
At 20 µM
  inhibition: 36.8% (inactive)

## COc1ccccc1N1C(=O)c2cccc3c(N(C)CCO)ccc(c23)C1=O
At 20 µM
  inhibition: 64% (active)
[1]
  inhibition: 61.6%

## C=CCCC(=O)N1CCC(n2nccc2NC(=O)CCCc2ccccc2)CC1
At 20 µM
  inhibition: -2.2% (inactive)

## COc1ccc(/C=N/N=C2/NC(=O)C(CC(=O)O)S2)cc1OCc1ccc(Cl)cc1 (centres undefined)
At 20 µM
  inhibition: 44% (inactive)

## COc1ccc(CCNC(=O)C2CCC(=O)N(CC3CCCCC3)C2)cc1 (centres undefined)
At 20 µM
  inhibition: 0.4% (inactive)

## COc1ccc(/C=c2\sc3nc(-c4ccccc4)c(-c4ccccc4)n3c2=O)cc1OC
At 20 µM
  inhibition: -0.1% (inactive)

## Cc1cc(C)c(C)c(N=Nc2nc3ccccc3n2C)c1C
At 20 µM
  inhibition: -5.2% (inactive)

## CC12CC3CC(C)(C1)CC(C(=O)NC1=NCCS1)(C3)C2
At 20 µM
  inhibition: -1.5% (inactive)

## O=C(COC(=O)c1ccc([N+](=O)[O-])s1)NC(c1ccccc1)c1ccccc1
At 20 µM
  inhibition: 0% (inactive)

## O=C(O)Cn1cc(/C=N/NC(=O)c2cc3cc(Br)ccc3o2)c2ccccc21
At 20 µM
  inhibition: 29.5% (inactive)

## COc1ccc2nc(N/C(N)=N/C(=S)Nc3cccc(C)c3)nc(C)c2c1
At 20 µM
  inhibition: 1.7% (inactive)

## Cc1cc[n+](-c2[nH]c(=O)sc2/C=N/NC([S-])=Nc2ccccc2)cc1C
At 20 µM
  inhibition: 36% (inactive)

## NC(=O)c1ccccc1NCC(=O)c1ccc(Cl)cc1
At 20 µM
  inhibition: 1.4% (inactive)

## COc1cc([N+](=O)[O-])ccc1N1C(=O)CC(Sc2nccc(C)n2)C1=O (centres undefined)
At 20 µM
  inhibition: -1% (inactive)

## COc1ccc(N2C(=O)c3cccc4c(N(C)CCO)ccc(c34)C2=O)cc1
At 20 µM
  inhibition: 150% (inactive)

## CCc1ccc[n+](-c2[nH]c(=O)sc2/C=N/NC([S-])=Nc2ccccc2)c1
At 20 µM
  inhibition: 57% (active)

## Cc1ccc2nc(N/C(=N/S(=O)(=O)c3cccs3)c3ccccc3Cl)sc2c1
At 20 µM
  inhibition: 69.2% (active)

## CC(C)CSC1=NSC2=NC(=O)/C(=C\c3coc4ccccc4c3=O)C(=N)N12
At 20 µM
  inhibition: 148% (inactive)

## CC1CCC2(CC1)Nc1ccccc1C(=O)N2c1ccccc1 (centres undefined)
At 20 µM
  inhibition: -0.5% (inactive)

## COc1cc(/C=c2\sc3nc(=O)c(-c4ccccc4)nn3c2=O)ccc1OCCC(C)C
At 20 µM
  inhibition: 62.3% (inactive)
[1]
  inhibition: 39.1%

## N#CC1=C(N)SC(N)=C(C#N)C1c1ccoc1
At 20 µM
  inhibition: 97.5% (active)

## COc1cc(/C=N/N=C2/NC(=O)C(CC(=O)O)S2)ccc1OCc1ccc(Cl)cc1 (centres undefined)
At 20 µM
  inhibition: 51.8% (active)

## CCOc1cc(/C=N/N=C2/NC(=O)C(CC(=O)O)S2)ccc1OCc1ccccc1Cl (centres undefined)
At 20 µM
  inhibition: 53% (inactive)
[1]
  inhibition: 36.4%

## CCC(=O)Oc1ccc2c(C)cc(=O)oc2c1C(=O)c1ccccc1
At 20 µM
  inhibition: 1.8% (inactive)

## COc1cc(C(C)=O)ccc1COc1ccc(C(=O)O)cc1OC
At 20 µM
  inhibition: 2.1% (inactive)

## O=C(NC(=S)NC1CCSC1=O)c1ccc([N+](=O)[O-])cc1 (centres undefined)
At 20 µM
  inhibition: -1.4% (inactive)

## CC1=CC2=NC(=O)/C(=C/c3coc4ccc(Cl)cc4c3=O)C(=N)N2O1
At 20 µM
  inhibition: 99.7% (active)
[1]
  inhibition: 62.3%

## CSC1=NSC2=NC(=O)/C(=C\c3coc4ccccc4c3=O)C(=N)N12
At 20 µM
  inhibition: 44.5% (inactive)

## COc1ccccc1/C=C/C=N/n1c(-c2ccncc2)n[nH]c1=S
At 20 µM
  inhibition: 1.2% (inactive)

## CN(C)/C=C1/C=C(C=O)OC1=O
At 20 µM
  inhibition: -0.5% (inactive)

## CCN(CC)CC(O)CCCCCCCCC(=O)OC (centres undefined)
At 20 µM
  inhibition: -0.6% (inactive)

## CCN(CC)c1nc2n(c(=O)n1)CCN2CC
At 20 µM
  inhibition: 2.4% (inactive)

## CN(C)c1ccc(N=Nc2nc3ccccc3n2C)cc1
At 20 µM
  inhibition: -6% (inactive)

## CC1=C/C(=C/N(C)C)C(=O)O1
At 20 µM
  inhibition: 5.9% (inactive)

## CCCc1ccc(Oc2coc3cc(OCC(=O)Nc4ccccc4C)ccc3c2=O)cc1
At 20 µM
  inhibition: -2.2% (inactive)

## CCOc1cc(/C=N/NC(=O)CN2CCOCC2)ccc1OCc1ccc(Cl)cc1
At 20 µM
  inhibition: 0.5% (inactive)

## COc1ccc2nc(N/C(=N/S(=O)(=O)c3cccs3)c3ccccc3Cl)sc2c1
At 20 µM
  inhibition: 30.6% (inactive)

## O=C1N/C(=C/c2cccs2)C(=O)N1Cc1ccccc1F
At 20 µM
  inhibition: -0.7% (inactive)

## Cc1ccc(C(=O)N2CCCC(Nc3cccc(F)c3)C2)cc1N1CCNC1=O (centres undefined)
At 20 µM
  inhibition: 0% (inactive)

## CCOc1cc(/C=N/NC(=O)CN2CCCCC2)ccc1OCc1ccc(Cl)cc1
At 20 µM
  inhibition: -0.7% (inactive)

## Cn1cc(/C=N/NC(=O)c2cc3cc(Br)ccc3o2)c2ccccc21
At 20 µM
  inhibition: 4.4% (inactive)

## CC1=CC2=NC(=O)/C(=C\c3ccc(-c4ccc(Cl)cc4)o3)C(=N)N2O1
At 20 µM
  inhibition: 13.2% (inactive)

## CC(C)CSC1=NSC2=NC(=O)/C(=C\c3ccccc3)C(=N)N12
At 20 µM
  inhibition: 46.5% (inactive)

## COc1cc(/C=N/N=C2/NC(=O)C(CC(=O)O)S2)ccc1OCc1cccc(Cl)c1 (centres undefined)
At 20 µM
  inhibition: 47.1% (inactive)

## Cc1ccc(C2C(C#N)=C(N)SC(N)=C2C#N)cc1
At 20 µM
  inhibition: -0.7% (inactive)

## O=C(O)c1ccc(-n2cccc2/C=N\NC(=O)c2cc3cc(Br)ccc3o2)cc1
At 20 µM
  inhibition: 50.1% (active)

## CCOC(=O)C1=C(COC(=O)C2(C)CC2(Cl)Cl)NC(=O)NC1c1ccccc1 (centres undefined)
At 20 µM
  inhibition: -1.7% (inactive)

## NC(=S)N/N=C/c1cccc(O)c1O
At 20 µM
  inhibition: 3.4% (inactive)

## COc1cc2c(cc1OC)CN(C(=O)c1sc(-c3cnccn3)nc1C)CC2
At 20 µM
  inhibition: 0.1% (inactive)

## CC(C)CC1=NN2C(=N)/C(=C\c3coc4ccccc4c3=O)C(=O)N=C2S1
At 20 µM
  inhibition: 148% (inactive)

## CSC1=NSC2=NC(=O)/C(=C/c3coc4ccc(O)cc4c3=O)C(=N)N12
At 20 µM
  inhibition: 57.5% (active)

## COCc1cc(C)n(CC(=O)Nc2c(C)cccc2C)c(=O)c1C#N
At 20 µM
  inhibition: 0.1% (inactive)

## Cc1cc(C)nc(SCc2nc(N)nc(-c3ccccc3O)n2)n1
At 20 µM
  inhibition: -1.6% (inactive)

## O=c1[nH]c(-[n+]2ccccc2)c(/C=N/NC([S-])=Nc2ccccc2)s1
At 20 µM
  inhibition: 97.7% (inactive)
[1]
  inhibition: 27.6%

## O=C(CN1C(=O)C2CC=CCC2C1=O)NCc1cccs1 (centres undefined)
At 20 µM
  inhibition: -0.4% (inactive)

## N=C1/C(=C\c2coc3ccccc3c2=O)C(=O)N=C2SC(c3ccncc3)=NN12
At 20 µM
  inhibition: 146% (inactive)

## N=C1/C(=C/c2coc3ccccc3c2=O)C(=O)N=C2SC(c3ccco3)=NN12
At 20 µM
  inhibition: 114% (active)

## CC(C)=NNc1nc2sc3c(c2c(=O)[nH]1)CC(C)(C)OC3
At 20 µM
  inhibition: 6.1% (inactive)

## CCN(CC)C(=O)Cn1cc(S(=O)(=O)CC(=O)Nc2ccccc2C)c2ccccc21
At 20 µM
  inhibition: 1.2% (inactive)

## N#CC1=C(N)SC(N)=C(C#N)C1c1ccc(C(F)(F)F)cc1
At 20 µM
  inhibition: 18.6% (inactive)

## N=C1/C(=C\c2coc3ccccc3c2=O)C(=O)N=C2SC=CN12
At 20 µM
  inhibition: 146% (inactive)

## COc1ccc(/C=N/N=C2/NC(=O)C(CC(=O)O)S2)cc1OCc1ccc(Cl)cc1Cl (centres undefined)
At 20 µM
  inhibition: 50.6% (inactive)
[1]
  inhibition: 47.2%

## Cc1ccc(/C=C2/NC(=O)N(Cc3ccccc3F)C2=O)s1
At 20 µM
  inhibition: 64% (active)
[1]
  inhibition: 72.6%

## COc1ccc(OC)c(CNC(=O)CCC(=O)N2Cc3cccc(OC)c3Oc3ncccc32)c1
At 20 µM
  inhibition: 1.2% (inactive)

## COc1ccc(C(=O)c2cc3cccc(OC)c3o2)cc1
At 20 µM
  inhibition: -1% (inactive)

## Cc1ccc(NC(=O)C2CCN(S(=O)(=O)c3ccc4c(c3)CCCC(=O)N4)CC2)c(Br)c1
At 20 µM
  inhibition: 1.8% (inactive)

## CCOc1ccc(NC(=O)CN2CCN(C3c4ccccc4-c4ccccc43)CC2)cc1
At 20 µM
  inhibition: 0.9% (inactive)

## Cc1cc(-n2c(C)cc(C(=O)CSc3ccc4c(c3)OCCO4)c2C)no1
At 20 µM
  inhibition: 2.6% (inactive)
